Assay outcomes deposited in PubChem BioAssay by Broad Institute.
Rtt109 HAT inh: C. albicans Rtt109 histone acetyltransferase inhibition | 330,000 tested, 0.16% active | Q5AAJ8 | inhibition, % at 34.9 µM | AID 540336 | purified Rtt109/Vps75, ThioGlo CoA-SH fluorescence, 4 h;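 active = inhibition of at least 50% in every replicate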
ERp5 inh: blocks human ERp5 reductase activity on insulin | Q15084 | ERp5 insulin aggregation, absorbance 650 nm, 90 min | inhibition, % at 9.99 µM | 350,000 tested, 0.05% active | AID 651711;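 active = mean replicate inhibition above about 25%, with every replicate also reaching it, limit read from the data, passing the limit was not always enough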
DENV2 CPE rescue: protects cells from dengue virus 2 cytopathic effect. DENV2-infected cells, cytopathic effect rescue, plate reader. CPE inhibition, % at 9.99 µM. 350,000 tested, 1.7% active. AID 651640; in the data active = CPE inhibition above about 20%, passing the limit was not always enough; tested in BHK-21 cells
SIRT5 block: inhibitors of human sirtuin-5 desuccinylase; Q9NXA8; Purified SirT5, succinyl-peptide AMC, trypsin-coupled fluorescence; inhibition, % at 15 µM; 330,000 tested, 1.1% active; AID 652115; in the data active = inhibition above about 15%
Target sequence (Q9NXA8 whole entry, looked up): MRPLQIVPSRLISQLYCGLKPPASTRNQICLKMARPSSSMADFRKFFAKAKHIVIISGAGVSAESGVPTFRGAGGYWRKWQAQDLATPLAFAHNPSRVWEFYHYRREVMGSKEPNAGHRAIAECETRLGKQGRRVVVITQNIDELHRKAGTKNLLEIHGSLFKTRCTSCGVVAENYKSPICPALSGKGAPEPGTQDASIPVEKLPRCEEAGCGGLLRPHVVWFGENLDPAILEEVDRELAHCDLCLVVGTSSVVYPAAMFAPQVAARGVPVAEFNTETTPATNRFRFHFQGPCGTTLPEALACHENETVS
PDI turbidity: PDI (human) enzyme inhibition; P07237; PDI insulin aggregation turbidity, A650, 90 min; inhibition, % at 10 µM; 350,000 tested, 0.052% active; AID 588391;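 active = mean inhibition across replicates of 30% or more, whatever share of single replicates reach that level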
Hits are given with their value; ! = not active in a repeat. This is a sample that favours compounds with a hit; in the whole collection about 2.3% have one here.

Results for CC(=O)Nc1ccc(OCc2cccc([N+](=O)[O-])c2)cc1 ?
Rtt109 HAT inh: 58.0; ERp5 inh: inactive; DENV2 CPE rescue: inactive; SIRT5 block: inactive; PDI turbidity: inactive

What do the screens show for `COc1cccc(-c2ccc3n(c2=O)C[C@H]2[C@H](CO)[C@@H](C(=O)N(C)C)[C@@H]3N2CC2CC2)c1`?
ERp5 inh: inactive; DENV2 CPE rescue: inactive; SIRT5 block: inactive

Results for COCCNc1nc(NCc2ccccc2OC)c2sccc2n1 ?
ERp5 inh: inactive; DENV2 CPE rescue: inactive; SIRT5 block: inactive; PDI turbidity: inactive

Results for CCCNC(=O)N1C[C@@H]2N[C@H](C1)C2c1ccc(-c2ccc(OC)cc2)cc1 (stereo not given in full) ?
DENV2 CPE rescue: 32!

How did CCCCN1C(=O)C(CC(=O)NCC2CCCCC2)CC(C(=O)N(CC)CC)=C1C (stereo not given) do in these assays?
ERp5 inh: inactive; DENV2 CPE rescue: inactive; SIRT5 block: 17; PDI turbidity: inactive

How did COCC#Cc1cnc2c(c1)C(=O)N([C@@H](C)CO)C[C@H](C)[C@@H](CN(C)C(C)=O)O2 do in these assays?
ERp5 inh: inactive; DENV2 CPE rescue: inactive; SIRT5 block: inactive

Results for C[C@@H]1CCCCO[C@@H](CN(C)S(=O)(=O)c2cn(C)cn2)[C@@H](C)CN([C@@H](C)CO)C(=O)c2cc(NS(=O)(=O)c3cccs3)ccc2O1 ?
ERp5 inh: inactive; DENV2 CPE rescue: inactive; SIRT5 block: inactive

Results for COc1ccc(NC(=O)N(C)C[C@@H]2OCc3cnnn3CCCC(=O)N([C@H](C)CO)C[C@H]2C)cc1 ?
ERp5 inh: inactive; DENV2 CPE rescue: inactive; SIRT5 block: inactive; PDI turbidity: inactive

Results for COc1ccc(S(=O)(=O)Nc2ccc3c(c2)C(=O)N([C@H](C)CO)C[C@H](C)[C@H](CN(C)Cc2ccc(Cl)c(Cl)c2)OCCCC[C@@H](C)O3)cc1 ?
DENV2 CPE rescue: 42

What do the screens show for `COc1ccc(OC)c(NC(=O)C2CCN(S(=O)(=O)c3cccs3)CC2)c1`?
Rtt109 HAT inh: inactive; PDI turbidity: inactive

Results for Cc1noc(C)c1NC(=O)Nc1ccc2c(c1)C(=O)N([C@H](C)CO)C[C@H](C)[C@H](CN(C)CC1CCCCC1)OCCCC[C@H](C)O2 ?
ERp5 inh: inactive; DENV2 CPE rescue: inconclusive; SIRT5 block: inactive

How did CC(C)C#Cc1ccc([C@H]2[C@@H](C#N)N(C(=O)c3cccc(F)c3)[C@@H]2CO)cc1 do in these assays?
ERp5 inh: inactive; DENV2 CPE rescue: inactive; SIRT5 block: inactive

How did COc1ccc(-c2sc(Nc3ccccc3)n[n+]2-c2ccc(F)cc2)c(OC)c1OC do in these assays?
Rtt109 HAT inh: inactive; ERp5 inh: inactive; DENV2 CPE rescue: 136; SIRT5 block: inactive; PDI turbidity: inactive

How did O=C(/C=C/c1ccco1)Nc1cccc(C(=O)Nc2ccccc2C(=O)O)c1 do in these assays?
Rtt109 HAT inh: inactive; ERp5 inh: inactive; DENV2 CPE rescue: inconclusive; SIRT5 block: 21; PDI turbidity: inactive

Results for CC(C)CNC(=O)C1(C)CCCCCN1C(=O)c1csnn1 (stereo not given) ?
ERp5 inh: inactive; DENV2 CPE rescue: 113; PDI turbidity: inactive

Results for O=C(Cc1ccccn1)N1CC2(C1)[C@@H](c1ccccc1)[C@@H](CO)N2C(=O)c1ccncc1 ?
ERp5 inh: inactive; DENV2 CPE rescue: inactive; SIRT5 block: inactive

How did CC[C@]12c3[nH]c4cc(CCC(=O)N(C)C)ccc4c3CCN1C(=O)[C@@H](CC(=O)NCCC1=CCCCC1)C[C@@H]2C(=O)N1CCN(C(=O)c2ccco2)CC1 do in these assays?
Rtt109 HAT inh: inactive; ERp5 inh: inactive; DENV2 CPE rescue: 24.9; SIRT5 block: inactive; PDI turbidity: inactive

How did O=C(NC(=S)Nc1ccc(N2CCOCC2)c(Cl)c1)c1cccs1 do in these assays?
Rtt109 HAT inh: inactive; ERp5 inh: inactive; SIRT5 block: inactive; PDI turbidity: inactive

How did CO[C@@H](CN(C)S(=O)(=O)c1cn(C)cn1)[C@H](C)CN(C(=O)Nc1ccc(F)cc1)[C@H](C)CO do in these assays?
ERp5 inh: inactive; DENV2 CPE rescue: inactive; SIRT5 block: inactive

How did CCCC(=O)Nc1ccc2c(c1)OC[C@@H](C)N(Cc1ccc(F)cc1)C[C@@H](C)[C@@H](OC)CN(C)C2=O do in these assays?
ERp5 inh: inactive; DENV2 CPE rescue: inactive; SIRT5 block: inactive

How did FC(F)(F)c1nc2ccccc2n1CCNc1nc(CN2CCCCC2)cs1 do in these assays?
Rtt109 HAT inh: inactive; ERp5 inh: inactive; DENV2 CPE rescue: 30; SIRT5 block: inactive; PDI turbidity: inactive

How did C[C@H](CO)N1C[C@H](C)[C@H](CN(C)C(=O)c2ccncc2)Oc2ncc(C#CC3CCCCC3)cc2C1=O do in these assays?
ERp5 inh: inactive; DENV2 CPE rescue: inactive; SIRT5 block: inactive

Results for O=C(c1ccccn1)N1C[C@@H]2[C@H](c3ccccc31)[C@@H](CO)N2C(=O)Nc1ccccc1F ?
ERp5 inh: inactive; DENV2 CPE rescue: inactive; SIRT5 block: inactive

Results for Cc1noc(C)c1S(=O)(=O)Nc1ccc2c(c1)C(=O)N([C@@H](C)CO)C[C@H](C)[C@H](CN(C)Cc1ccc(C(F)(F)F)cc1)OCCCC[C@H](C)O2 ?
ERp5 inh: inactive; DENV2 CPE rescue: inactive; SIRT5 block: inactive

How did O=C(N[C@@H]1CC[C@@H](CC(=O)N2CCC(Cc3ccccc3)CC2)O[C@H]1CO)c1cnccn1 do in these assays?
ERp5 inh: inactive; DENV2 CPE rescue: inactive; SIRT5 block: inactive

How did O=C(C[C@@H]1CC[C@H]2[C@@H](COC[C@H](O)CN2C(=O)Nc2ccc(F)cc2)O1)NCCc1ccncc1 do in these assays?
ERp5 inh: inactive; DENV2 CPE rescue: inactive; SIRT5 block: inactive

What do the screens show for `C[C@@H]1CCCCO[C@H](CN(C)C(=O)Cc2ccccc2)[C@H](C)CN([C@H](C)CO)C(=O)c2cc(NS(=O)(=O)c3ccc(Cl)cc3)ccc2O1`?
ERp5 inh: inactive; DENV2 CPE rescue: inactive; SIRT5 block: inactive

What do the screens show for `C[C@]12c3[nH]c4ccccc4c3CCN1C(=O)C(CC(=O)NCc1cccc(C(F)(F)F)c1)C[C@@H]2C(=O)N1CCOCC1` (stereo not given in full)?
Rtt109 HAT inh: inactive; ERp5 inh: inactive; DENV2 CPE rescue: inactive; SIRT5 block: inactive; PDI turbidity: inactive

How did CCc1c(C)nn(C(=O)/C(C#N)=C\N(C)C)c1C do in these assays?
Rtt109 HAT inh: inactive; ERp5 inh: inactive; DENV2 CPE rescue: inactive; SIRT5 block: 16; PDI turbidity: inactive

What do the screens show for `CC(=O)N1[C@H](CO)[C@@H](c2ccccc2)[C@@H]1CN(C)C(=O)c1ccccc1F`?
ERp5 inh: inactive; DENV2 CPE rescue: inactive; SIRT5 block: inactive

What do the screens show for `C[C@H]1CN([C@@H](C)CO)C(=O)c2cccc(NC(=O)c3cnccn3)c2O[C@H]1CN(C)CC1CCCCC1`?
ERp5 inh: inactive; DENV2 CPE rescue: inactive; SIRT5 block: inactive

What do the screens show for `O=C(C[C@H]1CC[C@@H]2[C@H](COC[C@H](O)CN2Cc2cc(F)cc(F)c2)O1)NC1CCC1`?
ERp5 inh: inactive; DENV2 CPE rescue: inactive; SIRT5 block: inactive

Results for CC1=C([C@H](O)CCc2ccccc2)[C@H](CO)n2c(=O)n(-c3ccccc3)c(=O)n2C1 ?
ERp5 inh: inactive; DENV2 CPE rescue: 36; SIRT5 block: inactive

What do the screens show for `O=C(Nc1cc(C(=O)Nc2ccccc2C(=O)O)cc(C(=O)Nc2ccccc2C(=O)O)c1)c1ccccc1`?
Rtt109 HAT inh: inactive; ERp5 inh: inactive; DENV2 CPE rescue: inactive; SIRT5 block: 25; PDI turbidity: inactive
